PubChem BioAssay AID624330 (Southern Research Specialized Biocontainment Screening …, 2012)
Among all 340,000 compounds or so, about 2,100 (0.62%) were called active.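 Rule for the calls: active = first-screen hits whose inhibition reached a set limit at any dose in the follow-up dose series; inconclusive = inhibition above the set first-screen limit but never retested; inactive = the rest.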 Not all results are given here. Entries with a potency or affinity are not part of this list.

Target: Rac GTPase-activating protein 1 (Homo sapiens) (UniProt Q9H0H5)
Assay: MgcRacGAP GTPase-activating activity inhibitors, confirmation, biochemical, ADP Hunter fluorescence, primary and confirmatory (AID 624330);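 note: fluorescence reports GDP produced by GAP-driven GTP hydrolysis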
Conditions: MgcRacGAP-stimulated Rac1 GTP hydrolysis, at 30 µM, stronger effect = higher value, GST-tagged Rac1 F28L mutant substrate

Sequence of Rac GTPase-activating protein 1 (Homo sapiens) (Q9H0H5 whole entry, looked up): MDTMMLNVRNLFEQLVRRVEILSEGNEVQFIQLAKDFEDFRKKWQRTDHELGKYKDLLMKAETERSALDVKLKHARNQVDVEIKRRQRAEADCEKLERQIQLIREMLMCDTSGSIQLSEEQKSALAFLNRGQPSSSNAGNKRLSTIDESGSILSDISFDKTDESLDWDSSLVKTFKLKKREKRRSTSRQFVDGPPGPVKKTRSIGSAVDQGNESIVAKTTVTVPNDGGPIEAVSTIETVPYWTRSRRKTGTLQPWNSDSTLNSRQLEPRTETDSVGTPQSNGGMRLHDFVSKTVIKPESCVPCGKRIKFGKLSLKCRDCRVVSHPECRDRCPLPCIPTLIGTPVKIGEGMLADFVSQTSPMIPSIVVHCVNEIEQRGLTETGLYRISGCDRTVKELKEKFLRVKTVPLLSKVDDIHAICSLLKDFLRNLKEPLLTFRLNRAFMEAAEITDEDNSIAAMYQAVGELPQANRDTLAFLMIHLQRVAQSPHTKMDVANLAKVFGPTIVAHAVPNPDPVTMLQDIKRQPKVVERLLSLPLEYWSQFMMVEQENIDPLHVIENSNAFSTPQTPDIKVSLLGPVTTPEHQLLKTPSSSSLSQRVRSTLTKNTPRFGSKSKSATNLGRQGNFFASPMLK

inhibition, inactive:
Cc1ccc(S(=O)(=O)CCC(=O)OCC(=O)Nc2cc(F)ccc2C)cc1 1.06%, CCOC(=O)CC1C(=O)NCCN1S(=O)(=O)c1cccc(C(F)(F)F)c1 (stereo not given) 7.16%, O=C(Nc1ncnc2sc3c(c12)CCCC3)c1ccncc1 -0.48%, O=C(CCCN1C(=O)/C(=C\c2ccccc2)SC1=S)Nc1ccc(O)cc1C(=O)O 12.8%, COc1cc(/C=C2\SC(=S)N(NC(=O)c3ccccc3OC)C2=O)ccc1O 8.13%, O=C(NN1C(=O)/C(=C/c2ccc(O)cc2)SC1=S)c1cccc(O)c1 30.8%, O=C(O)c1ccc(/C=C2\SC(=S)N(NC(=O)c3ccccc3)C2=O)cc1 8.51%, Cc1ccc(/C=C2\SC(=S)N(CCC(=O)NNC(=O)c3ccc(O)cc3)C2=O)cc1 6.6%, O=C(NN1C(=O)/C(=C/c2cccc(O)c2)SC1=S)c1ccccc1O 5.04%, CCOC(=O)CSc1nc2cc(S(=O)(=O)Nc3ccccc3OC)ccc2o1 5.81%, Clc1cccc(CSc2ncnc3c2ncn3C2CCCCO2)c1 (stereo not given) 2.71%, NS(=O)(=O)c1ccc(CCNC(=O)CN2CCN(Cc3cccc4ccccc34)CC2)cc1 3.28%, O=C1NC(=S)S/C1=C\c1cccc([N+](=O)[O-])c1 11.9%, O=C(O)/C=C/c1ccc([N+](=O)[O-])o1 12.4%, Cc1cc2[nH]c3ccccc3c2cn1 17%, COC(=O)c1c(NC(=O)C2CCCCC2)sc2c1CCN(C(C)C)C2 8.85%, CC(=O)N1CCN(CC(O)COc2ccc(OCc3ccccc3)cc2)CC1 (stereo not given) 3.99%, CCOC(=O)N1CCN(CC(O)COc2c(C)cc(C)cc2C)CC1 (stereo not given) 3.3%, Cc1cccc(C)c1OCC(O)CN1CCN(C(=O)c2ccccc2)CC1 (stereo not given) -23.8%, COc1cccc(OCC(O)CN2CCOCC2)c1 (stereo not given) 6.97%, O=C(c1ccccc1)N1CCN(CC(O)COc2ccc(Br)cc2)CC1 (stereo not given) 1.08%, CCN1CCN(CC(O)COc2cccc(OC)c2)CC1 (stereo not given) 8.83%, CCN(CC)CCNC(=O)NC(=O)c1ccc(Cl)cc1 -9.05%, O=C(NCc1ccccc1F)C(=O)NCC1OCCCN1S(=O)(=O)c1cccs1 (stereo not given) -0.33%, COc1ccc(NC(=O)COc2nsnc2N2CCCCC2)cc1 17.2%, Cc1ccc(N(Cc2ccc(C(=O)NCC3CCCO3)cc2)S(C)(=O)=O)cc1C (stereo not given) -2.07%, COc1ccc(O[C@@H]2O[C@H](COC(C)=O)[C@@H](OC(C)=O)[C@H](OC(C)=O)[C@H]2NC(C)=O)cc1 5.33%, CC(=O)NC1C(Oc2ccc(C=O)cc2)OC(COC(C)=O)C(OC(C)=O)C1OC(C)=O (stereo not given) 0.46%, O=C(NCc1ccc(F)cc1F)Nc1cnccc1C(F)(F)F 0.3%, CC1(c2nnc(-c3ccccc3)o2)CC(c2c(Cl)cccc2Cl)=NO1 (stereo not given) 7.59%, C(=N\N1CCN(c2ccccn2)CC1)/c1ccccn1 13.7%, Cc1ccc(/C=N/N2CCN(c3ccccn3)CC2)cc1 6.1%, C(=N\N1CCN(c2ccccc2)CC1)/c1ccccc1 9.75%, Cc1ccc(/C=N/N2CCN(c3ccccc3)CC2)cc1 14.1%, COc1ccc(CCNC(=O)C2CCN(S(=O)(=O)c3ccc(OC)c(OC)c3)CC2)cc1OC 1.02%, CCCOc1ccc(C2C(C(=O)c3ccc(C)o3)=C(O)C(=O)N2Cc2ccco2)cc1 (stereo not given) 9.74%, O=[N+]([O-])c1ccc(NN=C(C2CC2)C2CC2)c([N+](=O)[O-])c1 9.77%, COC(=O)c1sc2nc(-c3ccccc3)nc(N3CCN(C)CC3)c2c1C 6.27%, COc1ccccc1N1C(=O)CC(Sc2ccccc2N)C1=O (stereo not given) 2.06%, COc1cc2ccc(=O)oc2cc1O 16.3%, COc1ccc(C(=O)Nc2c(O)ccc3ccccc23)cc1OC 9.73%, COc1ccc(Cc2c3cc(OC)c(OC)cc3cc[n+]2C)cc1OC -5.7%, COc1cc2ccc(C(C)=O)c(O)c2cc1OC 8.81%, O=C(CN(Cc1ccc(Cl)cc1)C(=O)CN1C(=O)COc2ccccc21)NC1CCCC1 8.29%, O=C(Nc1cccc(F)c1)Nc1ccc(Cl)cn1 0.09%, CC(=C/c1ccccc1)/C=N/N1CCN(Cc2ccc(C)cc2)CC1 7.95%, CCOC(=O)[C@H](O)[C@@H](O)c1cccc([C@H](O)[C@@H](O)C(=O)OCC)c1 11.8%, CN(Cc1ccccc1)C(=O)c1cc(-c2ccc(Br)cc2)on1 7.89%, Cc1ccc(CSc2nnc(NC(=O)Cn3cnc4ccccc4c3=O)s2)cc1 -8.67%, CCOC(=O)c1c(-c2ccccc2)csc1NC(=O)CCN1CCOCC1 18.3%, CCOC(=O)c1c(-c2ccc(-c3ccccc3)cc2)csc1NC(=O)CCN1CCOCC1 -2.88%, COC(=O)Cn1c(=NC(=O)C2COc3ccccc3O2)sc2cc(S(N)(=O)=O)ccc21 (stereo not given) 3.94%, COC(=O)c1cc(-c2ccc(Cl)cc2)n(-c2ccc(S(N)(=O)=O)cc2)n1 5.18%, O=S(=O)(N/N=C/c1ccc2c(c1)OCCO2)c1ccccc1 9.57%, COC(=O)c1cc(S(=O)(=O)NCc2ccccc2)c[nH]1 11.6%, COc1cc(O)cc2cc3c(c(O)c12)C(=O)CC(C)(O)O3 (stereo not given) -0.09%, CCOc1ccc(S(=O)(=O)n2c([N+](=O)[O-])cnc2C)c(C)c1C 6.34%, Cc1[nH]c(=S)c(C#N)c(C)c1CC(=O)c1ccc(Br)cc1 8.21%, O=C(CN1C(=O)c2ccccc2S1(=O)=O)c1ccc(F)c(F)c1 -3.06%, O=C(CN1C(=O)c2ccccc2S1(=O)=O)c1ccccc1 8.2%, COCCN(C(=O)CSc1nnc(C)n1-c1ccccc1)c1c(N)n(Cc2ccccc2)c(=O)[nH]c1=O 9.16%, Cc1cc(OCC(=O)NCc2ccccn2)c2c(C)cc(=O)oc2c1 2.23%, CN(C)C/C=C(/c1ccc(Br)cc1)c1cccnc1 3.6%, CN(C)CCCO/N=C(\c1ccccc1)c1ccncc1 24.4%, CC(C)c1ccc(NC(=O)NCc2ccccn2)cc1 8.07%, C[C@H](CO)N1C[C@H](C)[C@@H](CN(C)C(=O)Nc2ccc(C(F)(F)F)cc2)Oc2ccc(NC(=O)CCC(F)(F)F)cc2C1=O 5.69%, COCC(C)OC(=O)C(C#N)c1nc2ccccc2nc1N1CCN(Cc2ccccc2)CC1 (stereo not given) 6.54%, Cc1cc(C)n(CCC(=O)N/N=C/c2ccccc2O)n1 3.84%, O=C(Cn1cc(C(F)(F)F)ccc1=O)N/N=C/c1ccc(F)cc1 -1.82%, COc1ccc(/C=N/NC(=O)CCn2nc(C)cc2C)cc1O 26.5%, O=C(CCn1cnc2ccccc21)N/N=C/c1ccccc1O 0.87%, COc1ccc(/C=N/NC(=O)CCn2nc(C)cc2C)cc1 -2.7%, O=C(Cn1cc(C(F)(F)F)ccc1=O)N/N=C/c1ccc(Cl)cc1 11.1%, Cc1cc(C)n(CCC(=O)N/N=C/c2ccc(O)cc2O)n1 -27.4%, O=C(CCn1cnc(-c2ccccc2)c1-c1ccccc1)N/N=C/c1ccc(O)cc1 27.5%, O=C(Nc1ccc(C(=O)N2CCCCC2)cc1)c1ccc([N+](=O)[O-])cc1 1.12%, Cc1ccccc1-c1cc(C(=O)O)nn1CC1CC(c2cccc([N+](=O)[O-])c2)=NO1 (stereo not given) 4.15%, COc1ccc(CCNC(=O)c2cc(C3CC3)nc3c2cnn3C(C)C)cc1 1.51%, O=C(Nn1cnnc1)c1ccc(OC(F)(F)C(F)C(F)(F)F)cc1 (stereo not given) 7.79%, CCCNC(=S)NNC(=O)c1cc(-c2cccnc2)nc2ccccc12 0.84%, CS(=O)(=O)c1cccc(C(=O)Nc2cccc(S(=O)(=O)N3CCCC3)c2)c1 3.17%, CC(=O)N1CCN(C(=O)c2ccc(NS(=O)(=O)c3ccc4c(c3)OCCO4)cc2)CC1 5.18%, O=C(CSc1ccc2ccccc2n1)N/N=C/c1ccccc1O 4.3%, COc1ccccc1/C=N/NC(=O)CSc1ccc2ccccc2n1 17.4%, O=C(CNC(=O)c1ccc(Cl)cc1Cl)NCc1ccccn1 -0.06%, CC1CCN(S(=O)(=O)c2ccc3[nH]c(=O)[nH]c3c2)CC1 6.82%, CC1CCN(S(=O)(=O)c2ccc3ccccc3c2)CC1 1.45%, Cc1ccc2c(c1)N(C(C)C(=O)NCc1ccc3c(c1)OCO3)C(=O)CO2 (stereo not given) 11.4%, Cc1ccc(C(=O)COC(=O)c2nc3nccc(C)n3n2)c(C)c1 5.3%, NC(=O)c1cc2ccncc2c2ccccc12 8.91%, CC1NC(C)(C)Cc2c1ccc1ccccc21 (stereo not given) 2.36%, CC1CC2(CCCCC2)Nc2ccc3ccccc3c21 (stereo not given) 12.5%, Cc1cccc(OCC(=O)NNC(=O)C2CCN(c3ncnc4sc(C)c(C)c34)CC2)c1 12.2%, CNc1nc(Nc2ccc(C(C)=O)cc2)nc(OC(C(F)(F)F)C(F)(F)F)n1 8.39%, COc1ccc(Nc2nc(OC)nc(OC)n2)cc1 14.1%
